# Measurements taken from PubChem BioAssay (NCATS).
# Values without a mark were called inactive. Inconclusive results are not listed. Entries that show only a call come without a potency. Activity calls are given as the source filed them. The call rests on the fitted dose curve; in most records, active means well fitted curve in the direction sought with a large enough effect; inconclusive means small, poorly fitted or top-dose-only effect, or another doubt; inactive means no such curve, though single readings can be large; an effect the other way counts as inactive or inconclusive.
# Legend:
# [1] = system: Zika virus NS2B-NS3 protease (linked construct); test: Primary screen NINDS Rhodamine qHTS for Zika virus inhibitors (AID 1347160); further: nearly all actives have a fitted effect of over 55% in size
# How it was run: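 In 10 mM Tris-HCl pH 8.0 containing 0.01% Tween 20, linked NS2B-NS3 protease (25 nM final) is exposed to test compounds for 15 min. Cleavage of 1.5 microM Rhodamine110 substrate is tracked by fluorescence over 15 min.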
# [2] = biological target: Calcium and integrin-binding protein 1 (Homo sapiens) (UniProt Q99828); test: Primary qHTS for Identification of Calcium Integrin Binding Protein 1 (CIB1) Competitor (AID 1508620);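 further: GST tagged CIB1 binding a fluorescein labelled alphaIIb integrin peptide tracer; top concentration of the series differs between compounds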
# How it was run: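 Fluorescence polarization competition: CIB1-GST (1 uM final) preincubated with compound 15 min at room temperature, then FITC-labeled alphaIIb peptide (100 nM final) added for another 15 min. Polarization read at Ex 480/Em 540.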
# [3] = Primary qHTS for inhibitors of nuclear receptor binding SET domain protein 2 (NSD2) in an isogenic RCH-ACV NSD2 p.E1099K mutant (9B) (AID 1645876); further: nearly all actives have a fitted effect of over 70% in size; further: potency means the concentration at half of the fitted maximal effect
# [4] = Primary qHTS for inhibitors of nuclear receptor binding SET domain protein 2 (NSD2) in an RCH-ACV wild type WT cells (2C) (AID 1645877); further: nearly all actives have a fitted effect of over 70% in size; further: potency means the concentration at half of the fitted maximal effect
# [5] = biological target: Glutathione peroxidase 1 (Homo sapiens) (UniProt P07203); test: Primary qHTS Assay for Inhibitors of Recombinant Selenoprotein Glutathione Peroxidase 1 (GPX1) (AID 1845191); further: nearly all actives have a fitted effect of over 65% in size
# How it was run: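 Recombinant GPX1 (10 nM final) was preincubated with compound for 30 min at room temperature, then reacted with 1 mM GSH, 0.5 mM CHP, 0.5 mM NADPH and 100 nM glutathione reductase; NADPH fluorescence (340/450 nm) was read at 0 and 15 min.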
# [6] = biological target: Phospholipid hydroperoxide glutathione peroxidase GPX4 (Homo sapiens) (UniProt P36969); test: Primary qHTS Assay for Inhibitors of Recombinant Selenoprotein Glutathione Peroxidase 4 (GPX4) (AID 1845192); conditions: outcome: dose series up to 50 µM unless noted; further: nearly all actives have a fitted effect of over 65% in size
# How it was run: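 GR-coupled readout: 100 nM GR, 1 mM GSH, 0.5 mM NADPH; NADPH fluorescence (ex 340/em 450 nm) read at t=0 and after 15 min RT. GPX4 200 nM, preincubated 30 min with compound; substrate 0.5 mM CHP.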
# [7] = biological target: Luciferin 4-monooxygenase (Photinus pyralis) (UniProt P08659); test: Primary firefly luciferase (FLuc) qHTS assay for identification of artifact compounds. (AID 1845220); further: nearly all actives have a fitted effect of over 60% in size
# How it was run: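 qHTS, 15 min compound preincubation with substrate (10 uM luciferin, 10 uM ATP) at RT, then 10 nM FLuc; 5 min; luminescence; % inhibition vs no-enzyme/DMSO controls, 4-parameter Hill fit.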
# [8] = system: Nanoluciferase (engineered Oplophorus gracilirostris luciferase); test: Primary Nanoluciferase (NLuc) qHTS assay for identification of artifact compounds. (AID 1845222)
# How it was run: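 Luminescence read-out of secreted NLuc in S16 cell conditioned medium (1:55); compounds tested with 15 min RT preincubation, then Nano-Glo substrate 1:100, 5 min. % inhibition vs no-enzyme and DMSO controls, 4-parameter Hill fit.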
# [9] = Primary redox qHTS assay for identification of artifact compounds. (AID 1845223)
# How it was run: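 Amplex Red (25 uM) and HRP (250 mU/mL) in HBSS, with compounds for 15 min, then 250 uM DTT for 30 min, room temperature, dark. Fluorescence 525/598 nm read; normalized to DMSO and 10 uM DA3003; Hill fit.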
# CASKI = test: Primary qHTS to identify gynecologic anti-cancer compounds using libraries of approved drugs and bioactive compounds (AID 1345084); conditions: Gynecologic cancer cell panel viability, ATPlite luminescence, 48 h; series mostly up to 57.5 µM; further: nearly all actives have a fitted effect of over 55% in size
# How it was run: (§1)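 Cytotoxicity screen measuring ATP content by luciferase luminescence. Each compound is applied at five concentrations for 48 h at 37 C with 5% CO2.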
# HeLa = test: as above; conditions: Gynecologic cancer cell panel viability, ATPlite luminescence, 48 h; series mostly up to 57.5 µM
# How it was run: as §1
# Hek293T = test: as above; conditions: Gynecologic cancer cell panel viability, ATPlite luminescence, 48 h, control line for the selectivity index; series mostly up to 57.5 µM
# How it was run: as §1
# C33A = test: as above; conditions: Gynecologic cancer cell panel viability, ATPlite luminescence, 48 h; series mostly up to 57.5 µM
# How it was run: as §1
# Es-2 = test: as above; conditions: Gynecologic cancer cell panel viability, ATPlite luminescence, 48 h; series mostly up to 57.5 µM
# How it was run: as §1
# JEG-3 = test: as above; conditions: Gynecologic cancer cell panel viability, ATPlite luminescence, 48 h; series mostly up to 57.5 µM
# How it was run: as §1
# OV90 = test: as above; conditions: Gynecologic cancer cell panel viability, ATPlite luminescence, 48 h; series mostly up to 57.5 µM
# How it was run: as §1
# PA-1 = test: as above; conditions: Gynecologic cancer cell panel viability, ATPlite luminescence, 48 h; series mostly up to 57.5 µM
# How it was run: as §1
# Tov-21-G = test: as above; conditions: Gynecologic cancer cell panel viability, ATPlite luminescence, 48 h; series mostly up to 57.5 µM
# How it was run: as §1
# Tov112D = test: as above; conditions: Gynecologic cancer cell panel viability, ATPlite luminescence, 48 h; series mostly up to 57.5 µM
# How it was run: as §1
# Phospholipid hydroperoxide glutathione peroxidase GPX4 (Homo sapiens), sequence (P36969 whole entry, looked up): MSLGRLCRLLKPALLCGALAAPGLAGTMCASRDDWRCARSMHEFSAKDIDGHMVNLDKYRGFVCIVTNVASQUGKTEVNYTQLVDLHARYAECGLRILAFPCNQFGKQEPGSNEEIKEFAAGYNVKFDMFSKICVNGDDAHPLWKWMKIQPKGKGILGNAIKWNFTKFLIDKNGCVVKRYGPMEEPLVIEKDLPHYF
# Calcium and integrin-binding protein 1 (Homo sapiens), sequence (Q99828 whole entry, looked up): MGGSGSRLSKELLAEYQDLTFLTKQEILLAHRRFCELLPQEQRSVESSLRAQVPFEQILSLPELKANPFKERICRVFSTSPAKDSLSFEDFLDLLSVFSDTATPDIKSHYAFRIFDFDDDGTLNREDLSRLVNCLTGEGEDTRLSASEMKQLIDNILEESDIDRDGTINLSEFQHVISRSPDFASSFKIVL
# Glutathione peroxidase 1 (Homo sapiens), sequence (P07203 whole entry, looked up): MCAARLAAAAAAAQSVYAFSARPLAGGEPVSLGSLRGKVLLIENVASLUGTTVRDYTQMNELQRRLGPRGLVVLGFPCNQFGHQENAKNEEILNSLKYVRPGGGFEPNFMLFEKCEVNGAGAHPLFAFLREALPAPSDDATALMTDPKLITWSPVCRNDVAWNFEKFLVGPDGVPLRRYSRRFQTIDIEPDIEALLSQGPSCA
SMILES,Potency [1],outcome [2],Potency [3],Potency [4],Potency [5],Potency [6],Potency [7],Potency [8],Potency [9],Potency (CASKI),Potency (HeLa),Potency (Hek293T),Potency (C33A),Potency (Es-2),Potency (JEG-3),Potency (OV90),Potency (PA-1),Potency (Tov-21-G),Potency (Tov112D)
CC1OC2O[C@H]3[C@@H](OCC(O)[C@H]3O)OC(=O)C34CCC(C)(C)CC3C3=CCC5C6(C)CC(O)C(OC7OC(CO)C(O)C(O)C7O[C@@H]7OC[C@H](OC(=O)CC(C)(O)CC(=O)OC1C(OC1OCC(O)C(O)C1O)C2O)[C@@H](O)[C@H]7O)C(C)(CO)C6CCC5(C)C3(C)CC4 (stereo not given in full),inactive,inactive,8.93 µM (active),4.47 µM (active),inactive,inactive,inactive,inactive,inactive,inactive,inactive,inactive,–,–,–,–,–,–,–
CO[C@@H]1[C@@H](O[C@H]2O[C@@H](C)[C@H](O[C@@H]3C[C@](C)(O)[C@H](O)[C@@H](C)O3)[C@@H](N(C)C)[C@@H]2O)[C@@H](CC=O)C[C@@H](C)[C@@H](O[C@H]2CC[C@H](N(C)C)[C@H](C)O2)/C=C/C=C/C[C@@H](C)OC(=O)C[C@H]1O,inactive,inactive,inactive,–,–,inactive,inactive,inactive,–,inactive,inactive,inactive,inactive,inactive,inactive,inactive,inactive,inactive,inactive
CCCCc1nc(Cl)c(CO)n1Cc1ccc(-c2ccccc2-c2nnn[nH]2)cc1,inactive,inactive,inactive,inactive,–,inactive,inactive,–,inactive,inactive,inactive,inactive,inactive,inactive,inactive,inactive,inactive,inactive,inactive
O=c1c(-n2ccnn2)c[nH]n1-c1cc(N2CCOCC2)ncn1,–,inactive,20.9 µM (active),20.9 µM (active),inactive,inactive,–,–,–,–,–,–,–,–,–,–,–,–,–
